Counter-ions that a name gives are not always drawn.
Columns and labels:
Settings in all cases: 20 µM; incubation time: 27 h, anaerobic, 37 °C;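 for the amine columns active = adjusted P below 0.05 in both replicates with a change the same way and a mean fold change under 0.8 or over 1.25; inactive = the rest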
[1] = tested on: Clostridium sporogenes DSM 1664; test: growth (OD595) fold change vs plate DMSO controls (fold change (ratio)); higher = more growth
Procedure, shortened: (§1)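 Each value is the mean of 2 biological replicates, and fold changes above 1.5 were set to NA. The underlying readings were taken at 595 nm from shaken anaerobic mGAM cultures in 96-well plates after 27 h at 37 °C. They were blank-subtracted, corrected for compound background using 20 µM compound solutions in water, and converted to OD with a calibration factor of 5. Growth is the fold change relative to the median of the plate DMSO controls.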

Escherichia coli IAI1 [2] = test: as above
Procedure, shortened: as §1

[3] = tested on: Klebsiella aerogenes DSM 30053; test: as above
Procedure, shortened: as §1

[4] = tested on: Ruminococcus gnavus DSM 108212; test: as above
Procedure, shortened: as §1

[5] = tested on: Klebsiella aerogenes DSM 30053; test: fold change of Histamine concentration vs plate DMSO controls (fold change (ratio)); higher = more amine produced, active = hit call of the paper (significant change in both replicates, either direction)
Procedure, shortened: (§2)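 Extracts of whole anaerobic mGAM cultures were analysed for amines by LC–triple-quadrupole MS with dynamic MRM and external calibration curves, with drift corrected within batch. Four gut strains were grown at 37 °C for 27 h in 80 µL wells with compounds at 20 µM final, sweeteners at 50 µM final. Each value expresses fold change over plate DMSO controls. The average of 2 biological replicates is shown.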

[6] = tested on: Clostridium sporogenes DSM 1664; test: fold change of Tryptamine concentration vs plate DMSO controls (fold change (ratio)); higher = more amine produced, active = hit call of the paper (significant change in both replicates, either direction)
Procedure, shortened: as §2

[7] = tested on: Ruminococcus gnavus DSM 108212; test: as above
Procedure, shortened: as §2

Escherichia coli IAI1 [8] = test: fold change of Putrescine concentration vs plate DMSO controls (fold change (ratio)); higher = more amine produced, active = hit call of the paper (significant change in both replicates, either direction)
Procedure, shortened: as §2

[9] = tested on: Klebsiella aerogenes DSM 30053; test: as above
Procedure, shortened: as §2

Escherichia coli IAI1 [10] = test: fold change of Cadaverine concentration vs plate DMSO controls (fold change (ratio)); higher = more amine produced, active = hit call of the paper (significant change in both replicates, either direction)
Procedure, shortened: as §2

[11] = tested on: Klebsiella aerogenes DSM 30053; test: as above
Procedure, shortened: as §2

[12] = tested on: Ruminococcus gnavus DSM 108212; test: fold change of 2-Phenylethylamine concentration vs plate DMSO controls (fold change (ratio)); higher = more amine produced, active = hit call of the paper (significant change in both replicates, either direction)
Procedure, shortened: as §2

Structure (SMILES) | growth [1] | growth (Escherichia coli IAI1 [2]) | growth [3] | growth [4] | fold change of Histamine concentration [5] | fold change of Tryptamine concentration [6] | fold change of Tryptamine concentration [7] | fold change of Putrescine concentration (Escherichia coli IAI1 [8]) | fold change of Putrescine concentration [9] | fold change of Cadaverine concentration (Escherichia coli IAI1 [10]) | fold change of Cadaverine concentration [11] | fold change of 2-Phenylethylamine concentration [12]
CCSC(C)CC1CC(=O)C(/C(CC)=N/OC/C=C/Cl)=C(O)C1 (mixture of isomers) | 0.928 | 1.04 | 0.988 | 0.939 | 1.02 (inactive) | 1.01 (inactive) | 1.03 (inactive) | 1.02 (inactive) | 0.996 (inactive) | 1 (inactive) | 1.01 (inactive) | 0.99 (inactive)
Cc1ccc(/N=C/N(C)/C=N/c2ccc(C)cc2C)c(C)c1 | 0.953 | 1.05 | 1.03 | 1.06 | 1.03 (inactive) | 0.98 (inactive) | 0.939 (inactive) | 0.981 (inactive) | 1.01 (inactive) | 1.01 (inactive) | 0.991 (inactive) | 0.926 (inactive)
C#C[C@]1(O)CC[C@H]2[C@@H]3CCC4=CC(=O)CC[C@]4(C)[C@H]3CC[C@@]21C [Ethisterone] | 0.939 | 1.07 | 1.01 | 0.986 | 1.05 (inactive) | 1.02 (inactive) | 1 (inactive) | 1.03 (inactive) | 1.04 (inactive) | 0.988 (inactive) | 0.997 (inactive) | 1.04 (inactive)
CCN(CC)CCOC(=O)C(O)(c1ccccc1)c1ccccc1 [Benactyzine hydrochloride] | 1.07 | 1.01 | 1.01 | 0.944 | 0.998 (inactive) | 0.997 (inactive) | 1.06 (inactive) | 1.02 (inactive) | 0.992 (inactive) | 0.986 (inactive) | 0.999 (inactive) | 1.07 (inactive)
N#Cc1nn(-c2c(Cl)cc(C(F)(F)F)cc2Cl)c(N)c1[S+]([O-])C(F)(F)F (configuration not stated) | 1.16 | 0.982 | 0.977 | 1.02 | 1.1 (inactive) | 1.13 (inactive) | 1.06 (inactive) | 1.05 (inactive) | 1.05 (inactive) | 0.937 (inactive) | 1.08 (inactive) | 1.27 (inactive)
COc1cccc(C2(O)CCCCC2CN(C)C)c1 (configuration not stated) [Tramadol hydrochloride] | 1.04 | 0.988 | 0.985 | 1.12 | 1.04 (inactive) | 1.06 (inactive) | 0.925 (inactive) | 1.05 (inactive) | 1.02 (inactive) | 0.969 (inactive) | 1 (inactive) | 0.873 (inactive)
CCC(C)(c1ccc(O)cc1)c1ccc(O)cc1 [Bisphenol B] | 1.05 | 1.04 | 0.977 | 1.02 | 1.06 (inactive) | 1.04 (inactive) | 0.962 (inactive) | 0.976 (inactive) | 0.994 (inactive) | 1 (inactive) | 0.98 (inactive) | 0.974 (inactive)
Fc1ccc(Oc2ccnc3cc(Cl)cc(Cl)c23)cc1 | 1.06 | 1.01 | 1.02 | 1.04 | 1.02 (inactive) | 1.01 (inactive) | 0.957 (inactive) | 1.05 (inactive) | 1.02 (inactive) | 0.961 (inactive) | 1 (inactive) | 0.915 (inactive)
CCOc1cc(Oc2ccc(C(F)(F)F)cc2Cl)ccc1[N+](=O)[O-] | 1.13 | 0.996 | 1 | 0.995 | 0.981 (inactive) | 1.06 (inactive) | 1.04 (inactive) | 0.953 (inactive) | 0.943 (inactive) | 0.933 (inactive) | 1.08 (inactive) | 1.05 (inactive)
CCC1(C2=NCCN2)Cc2ccccc2O1 (configuration not stated) [Efaroxan hydrochloride] | 1.05 | 1.05 | 0.982 | 1.08 | 0.992 (inactive) | 0.939 (inactive) | 1.03 (inactive) | 0.97 (inactive) | 1.01 (inactive) | 1.06 (inactive) | 0.997 (inactive) | 1.01 (inactive)
N#CC(CCc1ccc(Cl)cc1)(Cn1cncn1)c1ccccc1 (configuration not stated) | 1.11 | 1.08 | 0.94 | 1.14 | 0.476 (inactive) | 0.979 (inactive) | 1.04 (inactive) | 1.07 (inactive) | 0.482 (inactive) | 0.972 (inactive) | 0.478 (inactive) | 1.08 (inactive)
O=C(NCCc1ncc(C(F)(F)F)cc1Cl)c1ccccc1C(F)(F)F | 1.04 | 1.04 | 1.16 | 1.22 | 0.918 (inactive) | 0.969 (inactive) | 1.04 (inactive) | 0.983 (inactive) | 1.03 (inactive) | 0.972 (inactive) | 1.04 (inactive) | 1.02 (inactive)
O=[N+]([O-])c1cc(C(F)(F)F)c(Cl)c([N+](=O)[O-])c1Nc1ncc(C(F)(F)F)cc1Cl | 0.825 | 0.986 | 0.991 | 1.18 | 1.07 (inactive) | 0.464 (inactive) | 0.887 (inactive) | 1.05 (inactive) | 1.05 (inactive) | 1.15 (inactive) | 1.02 (inactive) | 0.826 (inactive)
COc1ccc(CN2CCNCC2)c(OC)c1OC [Trimetazidine dihydrochloride] | 0.945 | 0.975 | 0.973 | 1.15 | 1.12 (inactive) | 1.05 (inactive) | 1.03 (inactive) | 0.973 (inactive) | 1.02 (inactive) | 1.01 (inactive) | 0.971 (inactive) | 1.03 (inactive)
C[C@]12Cc3c[nH]nc3C[C@@H]1CC[C@@H]1[C@@H]2CC[C@@]2(C)[C@H]1CC[C@]2(C)O [Stanozolol] | 1.18 | 0.985 | 1.1 | 1.05 | 0.911 (inactive) | 0.973 (inactive) | 0.976 (inactive) | 0.981 (inactive) | 0.99 (inactive) | 0.959 (inactive) | 1.02 (inactive) | 1 (inactive)
COc1ccccc1N [o-Anisidine] | 1.07 | 1.04 | 0.996 | 1.01 | 1.03 (inactive) | 1.08 (inactive) | 1 (inactive) | 1 (inactive) | 0.983 (inactive) | 0.947 (inactive) | 0.997 (inactive) | 1.01 (inactive)
CN(C)[C@@H]1C(=O)C(C(N)=O)=C(O)[C@@]2(O)C(=O)C3=C(O)c4c(O)cccc4[C@@](C)(O)[C@H]3C[C@@H]12 [Tetracycline hydrochloride] | 0.00861 | 0.0722 | 0.0623 | 0.735 | 0.0521 (active) | 0.024 (active) | 0.799 (inactive) | 0.291 (inactive) | 0.481 (inactive) | 0.148 (active) | 0.411 (inactive) | 0.86 (inactive)
CCCN1C[C@H](CSC)C[C@@H]2c3cccc4[nH]cc(c34)C[C@H]21 [Pergolide mesylate] | 0.995 | 0.953 | 0.998 | 0.982 | 0.953 (inactive) | 0.969 (inactive) | 1.02 (inactive) | 0.968 (inactive) | 0.993 (inactive) | 1.06 (inactive) | 1.01 (inactive) | 1.04 (inactive)
CN[C@@H]1C[C@@H](c2ccc(Cl)c(Cl)c2)c2ccccc21 [Indatraline hydrochloride] | 1.13 | 1.06 | 0.959 | 0.932 | 0.904 (inactive) | 1.29 (inactive) | 0.8 (inactive) | 0.811 (inactive) | 0.863 (inactive) | 0.98 (inactive) | 1.1 (inactive) | 0.883 (inactive)
CC(C)CC(C)c1sccc1NC(=O)c1cn(C)nc1C(F)(F)F (configuration not stated) | 1.03 | 1.05 | 1.01 | 0.961 | 0.988 (inactive) | 0.935 (inactive) | 1.03 (inactive) | 1.05 (inactive) | 1.01 (inactive) | 1 (inactive) | 0.991 (inactive) | 1.03 (inactive)
CO/C=C(/C(=O)OC)c1ccccc1Oc1cc(Oc2ccccc2C#N)ncn1 | 0.938 | 0.996 | 1.01 | 0.966 | 0.996 (inactive) | 1.02 (inactive) | 1.01 (inactive) | 1.04 (inactive) | 0.994 (inactive) | 0.962 (inactive) | 0.992 (inactive) | 1.01 (inactive)
COC(=O)Nc1nc2ccccc2[nH]1 | 0.898 | 0.977 | 0.989 | 0.903 | 1.01 (inactive) | 0.968 (inactive) | 0.959 (inactive) | 0.997 (inactive) | 1 (inactive) | 1 (inactive) | 0.989 (inactive) | 0.951 (inactive)
CC(C)(C)NCC(O)c1cc(Cl)c(N)c(Cl)c1 (configuration not stated) [Clenbuterol hydrochloride] | 1.03 | 1.02 | 1.01 | 1.13 | 0.983 (inactive) | 0.986 (inactive) | 1.02 (inactive) | 0.991 (inactive) | 0.983 (inactive) | 0.987 (inactive) | 1 (inactive) | 1.02 (inactive)
CC1COC(Cn2cncn2)(c2ccc(Oc3ccc(Cl)cc3)cc2Cl)O1 (configuration not stated) | 1.16 | 1.02 | 1.01 | 1.13 | 1.01 (inactive) | 0.964 (inactive) | 0.934 (inactive) | 1.02 (inactive) | 0.996 (inactive) | 0.995 (inactive) | 0.995 (inactive) | 0.954 (inactive)
CNC(=O)c1cc(C#N)cc(C)c1NC(=O)c1cc(Br)nn1-c1ncccc1Cl | 1.13 | 0.996 | 0.981 | 1.06 | 1 (inactive) | 1.2 (inactive) | 1.06 (inactive) | 0.935 (inactive) | 0.938 (inactive) | 0.886 (inactive) | 1.02 (inactive) | 1.08 (inactive)
Cc1cc(C2CC2)nc(Nc2ccccc2)n1 | 0.944 | 1.01 | 0.977 | 0.987 | 1.04 (inactive) | 0.966 (inactive) | 0.968 (inactive) | 0.975 (inactive) | 0.972 (inactive) | 1.01 (inactive) | 0.99 (inactive) | 1.2 (inactive)
